Experimental data published in PubChem BioAssay AID463173 (ICCB-Longwood Screening Facility, Harvard Medical School, 2010).
Among all 52,000 compounds or so, about 1,700 (3.3%) were called active. The full list was thinned out, with actives kept by preference. Unmarked numbers belong to inactive results. No stated cut-off is given here; in the data, active means survival mostly below about 52% (no sharp cut-off); inactive means mostly above about 56%.

The compounds below were run on Wild type (assay: S. aureus survival, RN4220 and DeltatarO strains – OD600, teichoic acid synthesis inhibitors, primary screen (AID 463173)). Conditions: S. aureus RN4220 wild type/DeltatarO growth, OD600, 18 h, active compounds read low, screened at 18.75 µg/mL (by protocol).

SMILES	survival
CCOc1ccccc1NC(=O)c1c(NC(=O)c2ccccc2C)sc2c1CCC(C)C2 (configuration not stated)	75%
CC(=O)Nc1ccc(N=NN2CCCCC2)cc1	99%
Cc1ccc(Sc2c(C)nn(C(=O)c3ccc(Cl)cc3)c2C)cc1	2% (active)
CCN(CC)C(=O)Cn1c(=O)sc2ccccc21	105%
CCOc1ccccc1CNC(=O)Cn1nc(N2CCN(c3ccccc3)CC2)ccc1=O	82%
CCOc1ccccc1N1CC(c2nc3ccccc3n2CCCCOc2ccccc2)CC1=O (configuration not stated)	73%
CCCCN(CC)C(=O)Cn1ncc2c3ccccc3n(CCC)c2c1=O	98%
Cc1ccc(-c2nc(N3CCN(c4ccccc4Cl)CC3)c3ccccc3n2)cc1	62%
CCOC(=O)c1c(NC(=O)/C=C/c2ccc(OCC)cc2)sc2c1CCCC2	78%
CC1=C(c2ccc(C)cc2)S(=O)(=O)N(Cc2ccc(C(=O)Nc3ccccc3C)cc2)C1=O	78%
CCc1ccc(-n2c(=O)c3c(C)c(C(=O)N(C)C)sc3n(CC(=O)Nc3cc(Cl)ccc3C)c2=O)cc1	129%
Cc1ccccc1C(=O)Nc1cccc(C(=O)OCc2cc(=O)n3ccsc3n2)c1	64%
O=C(NCCc1ccc(F)cc1)C(=O)NCC(c1ccco1)S(=O)(=O)c1cccs1 (configuration not stated)	53%
COc1cc(CNCCSc2nnnn2C)cc(Cl)c1OCc1ccccc1	59%
COc1ccc(C)c2sc(N3CCN(C(=O)c4cccc(F)c4)CC3)nc12	133%
COc1ccccc1-c1cc2nc(C)c(CCC(=O)NCc3cccc(Cl)c3)c(C)n2n1	112%
COc1ccccc1C(=O)Nc1ccccc1OCc1cc(=O)n2c(C)csc2n1	81%
COc1ccc(C2C=C(c3ccc(Br)cc3)Nc3nnnn32)c(OC)c1 (configuration not stated)	66%
COc1cc(NC(=O)C(CCS(C)(=O)=O)N2Cc3ccccc3C2=O)cc(OC)c1OC (configuration not stated)	14% (active)
Cc1cc(Br)ccc1NC(=O)CSc1c2c(nc3ccccc13)CCC2	75%
Cc1ccccc1Cn1cnc2nc3c(cc2c1=O)CC(C)CC3 (configuration not stated)	0% (active)
COc1ccccc1CNC(=O)Cn1ncn2c(cc3sccc32)c1=O	76%

SMILES	survival
COc1ccccc1CNC(=O)c1cc2c(s1)-c1ccccc1OC2	92%
CC(=O)N1c2c(cc(Br)cc2S(=O)(=O)Nc2ccc(OC(F)(F)F)cc2)CC1C (configuration not stated)	105%
Cc1ccc(C(=O)/C=C/c2cn(CC(O)CN3CCCCCC3)c3ccccc23)cc1 (configuration not stated)	28% (active)
CC(=O)Nc1ccc(C(=O)N2CC(C)OC(C)C2)cc1 (configuration not stated)	133%
COc1cc2c(cc1OC)C(COc1ccc(F)cc1)N(C(=O)c1ccc(S(=O)(=O)N3CCCC3)cc1)CC2 (configuration not stated)	88%
Cn1c(=O)c(=O)n(C)c2cc(NS(=O)(=O)c3ccc(Br)cc3)c(Cl)cc21	65%
CCOC(=O)c1c(C)oc2c1cc(NS(=O)(=O)c1ccc(C)cc1)c1ccccc12	86%
O=C(Cn1cnc(S(=O)(=O)N2CCCC2)c1)Nc1ccc(OC(F)(F)F)cc1	84%
CCN(C(=O)CCc1nc(-c2ccc(C)cc2)no1)c1cccc(C(F)(F)F)c1	0% (active)
CCOc1ccccc1CN1CCc2nc(N3CCN(c4ccccc4F)CC3)ncc2C1	-6% (active)
Clc1ccccc1C(c1nnnn1Cc1ccco1)N1CCN(Cc2ccco2)CC1 (configuration not stated)	111%
Cc1ccc(OC(=O)c2cc(-c3ccc4c(c3)OCCO4)on2)cc1C	-7% (active)
COc1cc(C2C(=O)N(C3CCCCC3)CC(=O)N2CCc2ccccc2)ccc1OC(C)C (configuration not stated)	89%
Cc1cccc(NC(=O)CN2C(=O)C(c3ccc(F)cc3)=NC23CCCCCC3)c1C	73%
Cc1ccc(C(=O)N2CCN(c3cccc(Cl)c3)CC2)cc1-n1c(C)nc2cccnc21	84%
COc1ccc(C)cc1NC(=O)CSc1nc2ccccc2nc1N1CCOCC1	72%
O=C(CSc1nc(=O)n(Cc2ccco2)c2c1CCC2)Nc1cccc(F)c1	72%
Cc1cccc(N2CCN(CCCNC(=O)Cn3ncc4c([nH]c5ccccc54)c3=O)CC2C)c1 (configuration not stated)	101%
Cc1cc(C)n(-c2nnc(Nc3ccc(C(C)C)cc3)c3ccccc23)n1	74%
O=C(Cn1c(=O)n(CCc2ccccc2)c(=O)c2cccnc21)Nc1ccc(F)cc1	80%
Cc1ccsc1CN(Cc1ccco1)C(=O)c1ccc(Cl)cc1	65%
Cc1ccc(N(C)C(=O)C2CCCN(c3ncnc4c3nc3n4CCCCC3)C2)cc1C (configuration not stated)	127%

SMILES	survival
Cc1oc2ccc(O)c(CN3CCCC(C)C3)c2c1C(=O)Nc1ccccc1 (configuration not stated)	91%
CCn1nc(C)c2c(-c3ccccc3)cc(=O)n(C(C)C(=O)NCc3ccc(C)cc3)c21 (configuration not stated)	127%
COc1ccc(NC(=O)c2cc3c([nH]c2=O)CC(c2ccccc2)CC3=O)cc1 (configuration not stated)	63%
O=C(NC1CC(=O)N(c2ccc(Cl)cc2)C1)c1ccc(S(=O)(=O)N2CCOCC2)cc1 (configuration not stated)	91%
CCS(=O)(=O)c1ncc(Cl)c(C(=O)Nc2ccc(S(=O)(=O)N(C)c3ccccc3)cc2)n1	8% (active)
CCOCCCNC(=O)c1ccc(-c2nc(CS(=O)(=O)c3ccccc3)c(C)o2)cc1	87%
CCOc1ccc(C2C(=O)N(C3CCCCCC3)CC(=O)N2Cc2ccccc2)cc1OC (configuration not stated)	75%
CC(C)(C)OC(=O)N1CCC(c2c(C(=O)NCCN3CCOCC3)cnn2-c2ccccc2)CC1	64%
CCCn1c2ccccc2c2cnn(CC(=O)NCCc3ccc(C)cc3)c(=O)c21	121%
Nc1n[nH]c(CCc2ccccc2)n1	121%
Cc1ccc(NC(=O)N2CC3CCCN3c3ccccc32)c(C)c1 (configuration not stated)	117%
COCCNC(=O)c1ccc(-c2nc(CN3CCc4ccccc43)c(C)o2)cc1	75%
O=C1N(Cc2ccccc2)c2ccc(Cl)cc2C1(O)c1c[nH]c2ccccc12 (configuration not stated)	53%
COC(=O)c1ccccc1NC(=O)NCCc1c(C)nn(C)c1C	82%
O=C(Nc1cccc2c1CCCC2)N1CCOc2ccc(Cl)cc21	83%
O=C(Nc1ccc(-c2nc3ccccc3s2)c(O)c1)c1ccc(Br)cc1	85%
COc1cccc(CNC(=O)CSc2n[nH]c(-c3ccccc3Cl)n2)c1	75%
Cc1ccc(CNC(=O)c2ccc3c(c2)NC(=O)C(CS(=O)(=O)Cc2cccc(F)c2)N3)cc1 (configuration not stated)	117%
COc1ccc(-c2cc(C(F)(F)F)nc(NCCc3ccccc3)n2)cc1	-2% (active)
COc1ccc(/C=C(/C#N)c2nc(-c3ccc(-c4ccccc4)cc3)cs2)cc1	66%
CCc1ccc(-n2nc(C)c3c(C(=O)Nc4ccc(Cl)cc4)cc(C)nc32)cc1	53%
CCOC(=O)c1c(C)[nH]c(C)c1S(=O)(=O)N1CCC(C(=O)NCc2ccc(F)cc2)CC1	1% (active)

SMILES	survival
Cc1cc(F)ccc1NC(=O)C1CCCN(C(=O)c2cnn(-c3ccccc3)c2-n2cccc2)C1 (configuration not stated)	85%
CCCCOC(=O)c1c(C)oc2ccc(NS(=O)(=O)c3ccc(F)cc3C)cc12	1% (active)
COc1cccc(-c2cc(C(=O)NCc3ccc(F)cc3)no2)c1	71%
COCCNC(=O)CSc1nc(-c2ccccc2)[nH]c1-c1ccc(OC)cc1	74%
COCCN(Cc1cc2ccc(C)c(C)c2nc1Cl)C(=O)N1CCOCC1	104%
Cc1cccc(OCc2nc(CC(=O)Nc3ccc(Cl)cc3)cs2)c1	92%
COc1ccc(NC(=O)c2c(C(=O)Nc3ccccc3)sc3nc(C)cc(=O)n23)cc1	93%
CCCCN(C)CC(O)Cn1cc(/C=C/C(=O)c2ccc(OC)c(OC)c2)c2ccccc21 (configuration not stated)	87%
COc1ccc(C)c(N2C(=O)CC(N3CCN(c4ccc(F)cc4)CC3)C2=O)c1 (configuration not stated)	109%
O=C(c1ccc(Cl)cc1)n1nc(-c2ccco2)nc1NCc1cccs1	87%
CC(C)Oc1ccccc1-c1nc(SCC(=O)c2ccc(F)cc2)n[nH]1	-5% (active)
COc1ccc(C)cc1NC(=O)N(Cc1ccc(C)o1)C1CCN(C(C)=O)CC1	0% (active)
CCOc1ccc(C2C(=O)N(C3CCCCC3)CC(=O)N2CCc2ccccc2)cc1OC (configuration not stated)	117%
Cc1cccc(-c2nc(SCC(=O)Nc3cccc(C(F)(F)F)c3)n3[nH]c(=O)cc3n2)c1	-3% (active)
CCc1nc2c(cnn2-c2ccccc2)c(=O)n1-c1ccc(Br)cc1	108%
Cc1ccccc1Cn1c(CN2CCC(C(=O)NCCc3ccccc3)CC2)cc2ccccc21	110%
CCCn1c(NCc2ccccc2F)nc2ccccc21	89%
COCCn1c(C)nnc1SCC1CCCO1 (configuration not stated)	127%
CCOc1ccc(-n2c(SCC(=O)Nc3ccc(F)cc3)nc3c([nH]c4ccccc43)c2=O)cc1	88%
CCOc1ccccc1CNC(=O)c1cc2oc3ccccc3c2n1CC	2% (active)
CC(=O)Nc1ccc(S(=O)(=O)NCCc2cn3ccsc3n2)cc1	72%
